Some test systems named below: HT29 colon; SNB-75 CNS; SNB-19 CNS; U251 CNS; PC-3 prostate; SK-MEL-5 melanoma; UACC-62 melanoma; SK-MEL-28 melanoma; SK-MEL-2 melanoma; LOX IMVI melanoma.
Holding throughout (test): NCI-60 one-dose screen, 48 h (100 = growth as untreated, 0 = no growth, -100 = all killed)
Common to all, as to details: 10 µM unless noted

Here are results for 15 molecules from PubChem BioAssay (NCI).

Compounds without any hit were thinned out: in the full panel of roughly 83,000, 20% have a hit.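 Cells were grown in 96-well plates and exposed to the test compound at a single concentration for 48 hours; results are reported as percent growth, with values below 10 considered active.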 A number with no mark means an inactive call. Active and inactive are the calls of the source.

For `COc1cc2c(cc1OC)C1CCN3C(=O)CCC3N1CC2` (configuration not stated), the growth in the test with HT29 colon is 109%; in the test with SNB-75 CNS it was 105%; in the test with SNB-19 CNS, 111%; in the test on U251 CNS, 112%; with PC-3 prostate, 107%; in the test on SK-MEL-5 melanoma it was 113%. Besides, the growth was 97% in the test on UACC-62 melanoma, 110% in the test with SK-MEL-28 melanoma and 119% in the test with SK-MEL-2 melanoma.

With `Cc1cc(C(C)(C)C)cc(C)c1CC1=NCCN1`, the growth is 105% in the test on HT29 colon; 97% in the test with SNB-75 CNS; 106% in the test on SNB-19 CNS; 106% in the test on U251 CNS; 91% in the test on PC-3 prostate; 96.7% with SK-MEL-5 melanoma. Also, the results for the growth in the test on LOX IMVI melanoma, with SK-MEL-28 melanoma and in the test with SK-MEL-2 melanoma were 95%, 116% and 113%, respectively.

Turning to `COC(=O)[C@]12CC[C@@H](C)[C@H](C)[C@@H]1C1=CC[C@@H]3[C@@]4(C)C[C@@H](OC(=O)c5ccco5)[C@H](O)[C@@](C)(CO)[C@@H]4[C@H](O)C[C@@]3(C)[C@]1(C)CC2`, the growth with HT29 colon is -92.8% (active); in the test on SNB-75 CNS, -84.4% (active); with SNB-19 CNS, -71% (active); with U251 CNS, -85.2% (active); in the test with PC-3 prostate it was -100% (active); with SK-MEL-5 melanoma it was -99.9% (active). Further, the values for the growth in the test on LOX IMVI melanoma, in the test with SK-MEL-28 melanoma and in the test on SK-MEL-2 melanoma were -99.4% (active), -84.6% (active) and -77.7% (active), respectively.

Turning to `CCOc1cccc(C2CC(=O)Nc3cc4c(cc32)OCO4)c1` (configuration not stated), the growth with HT29 colon was 89.1%; in the test on SNB-75 CNS, 104%; in the test on SNB-19 CNS, 100%; with U251 CNS, 85.1%; in the test on PC-3 prostate it was 81.7%; in the test on UACC-62 melanoma, 90.9%. The growth with LOX IMVI melanoma is 93.8%; in the test on SK-MEL-28 melanoma, 99.9%; with SK-MEL-2 melanoma, 83.1%.

For `COc1cccc(C2C(C#N)=C(N)Oc3cc(OC)ccc32)c1` (configuration not stated), the growth is -21.2% (active) in the test with HT29 colon; 46.1% in the test with SNB-75 CNS; 44.1% in the test with SNB-19 CNS; 3.36% (active) in the test with U251 CNS; -2.64% (active) with PC-3 prostate; -4.55% (active) in the test on SK-MEL-5 melanoma. Also, the figures for the growth in the test on LOX IMVI melanoma, in the test on SK-MEL-28 melanoma and in the test with SK-MEL-2 melanoma were 13.2%, 56.2% and 19.8%, respectively.

As to `Fc1ccc(-c2nc(Nc3ccc(-c4nc5ccccc5[nH]4)cc3)nc(N3CCOCC3)n2)cc1`, the growth with HT29 colon was -78.6% (active); with SNB-75 CNS, -92.6% (active); in the test with SNB-19 CNS, -81.2% (active); with U251 CNS, -93% (active); in the test with PC-3 prostate, -93.5% (active); in the test with SK-MEL-5 melanoma it was -97.6% (active). The growth in the test with LOX IMVI melanoma is -93% (active); in the test with SK-MEL-28 melanoma, -84.7% (active); with SK-MEL-2 melanoma it was -71.3% (active).

For `COc1ccc(C2=NNC(c3cc(Cc4ccc(O)c(C5CC(c6ccc(OC)cc6)=NN5)c4)ccc3O)C2)cc1` (configuration not stated), the growth is 92.2% in the test with HT29 colon; 46.6% in the test with SNB-75 CNS; 48.2% in the test with SNB-19 CNS; 24.8% in the test with U251 CNS; 42.4% in the test on PC-3 prostate; 47.4% in the test with SK-MEL-5 melanoma. The growth in the test with SK-MEL-28 melanoma is 79.4%; in the test on SK-MEL-2 melanoma, 20.1%.

On to `CCCCCCCCCCC[C@@H](C[C@H]1OC(=O)[C@H]1CCCCCC)OC(=O)[C@@H](CC(C)C)NC=O`, for which the growth in the test on HT29 colon is 38.4%; in the test on SNB-75 CNS it was 82.4%; with SNB-19 CNS, 55.6%; in the test with U251 CNS, 63%; with PC-3 prostate it was 50.4%; in the test on UACC-62 melanoma, 77.3%. Further, the growth with LOX IMVI melanoma was 14.1%; in the test with SK-MEL-28 melanoma it was 111%; with SK-MEL-2 melanoma it was 55.9%.

On to `CCCCN(CCCC)CCCOC(=O)c1ccc(N)cc1`, for which the growth in the test with HT29 colon was 31.4%; in the test on SNB-75 CNS, 39.1%; in the test with SNB-19 CNS it was 88.7%; with U251 CNS, 58.5%; in the test on PC-3 prostate, 97.1%; with UACC-62 melanoma, 92.3%. Besides, the figures for the growth in the test with LOX IMVI melanoma and in the test with SK-MEL-28 melanoma were 64.2% and 57.5%, respectively.

In the case of `CC[C@@H]1OC(=O)[C@H](C)[C@@H](O[C@H]2C[C@@](C)(OC)[C@@H](O)[C@H](C)O2)[C@H](C)[C@@H](O[C@@H]2O[C@H](C)C[C@H](N(C)C)[C@H]2O)[C@](C)(O)C[C@@H](C)[C@@H]2N[C@@H](COCCOC)O[C@H]([C@H]2C)[C@]1(C)O`, the growth in the test with HT29 colon is 103%; with SNB-75 CNS, 77.4%; in the test on SNB-19 CNS, 104%; in the test on U251 CNS it was 96.6%; in the test with PC-3 prostate it was 111%; in the test with UACC-62 melanoma, 109%. The growth was 94.8% in the test with LOX IMVI melanoma and 109% in the test on SK-MEL-28 melanoma.

`NS(=O)(=O)c1ccc(NC2=C(Cl)C(=O)c3ccccc3C2=O)cc1`: the growth is 105% with HT29 colon; 136% in the test on SNB-75 CNS; 101% in the test with SNB-19 CNS; 97.5% in the test with U251 CNS; 70.1% in the test with PC-3 prostate; 96.2% in the test with UACC-62 melanoma. In addition, the figures for the growth with LOX IMVI melanoma, in the test with SK-MEL-28 melanoma and in the test with SK-MEL-2 melanoma were 53.7%, 124% and 102%, respectively.

Turning to `COc1c(C)c2c(c(O)c1C/C=C(\C)CCC(=O)OCCN1CCOCC1)C(=O)OC2`, the growth in the test with HT29 colon is 1.17% (active); in the test on SNB-75 CNS, 49.1%; in the test on SNB-19 CNS, 28%; in the test with U251 CNS it was 14.7%; in the test with PC-3 prostate, 23.2%; in the test with UACC-62 melanoma, 23.6%. Further, the values for the growth in the test with LOX IMVI melanoma, in the test with SK-MEL-28 melanoma and in the test with SK-MEL-2 melanoma were 18.4%, 35.8% and 25.7%, respectively.

For `Oc1[nH]c2ccccc2c1/C=c1/ccc2c(c1)N=C(c1cc(F)cc(F)c1)N=2`, the growth with HT29 colon is 57.6%; in the test with SNB-75 CNS, 51.6%; in the test on SNB-19 CNS it was 67.9%; in the test on U251 CNS, 53%; in the test on PC-3 prostate, 26.2%; in the test on SK-MEL-5 melanoma, 69.5%. Further, the figures for the growth in the test with LOX IMVI melanoma, with SK-MEL-28 melanoma and in the test with SK-MEL-2 melanoma were 52%, 77.4% and 41.2%, respectively.

On to `COc1cc2cn3c4ccc(O)cc4nc(N)c3c2cc1OC`, for which the growth is 24.3% with HT29 colon; 2.21% (active) in the test on SNB-75 CNS; 20.5% in the test with SNB-19 CNS; 4.61% (active) in the test with U251 CNS; 35.8% with PC-3 prostate; -54.9% (active) in the test with SK-MEL-5 melanoma. Moreover, the growth is -40.5% (active) with LOX IMVI melanoma, 39% in the test with SK-MEL-28 melanoma and 21.2% with SK-MEL-2 melanoma.

For `O=C(/C=C/c1ccc(Cl)cc1)c1ccccc1`, the growth with HT29 colon was 93.8%; in the test on SNB-75 CNS it was 109%; with SNB-19 CNS it was 101%; in the test with U251 CNS, 88.2%; with PC-3 prostate, 97%; with SK-MEL-5 melanoma it was 93%. Moreover, the values for the growth in the test with LOX IMVI melanoma, in the test on SK-MEL-28 melanoma and in the test with SK-MEL-2 melanoma were 81.1%, 113% and 102%, respectively.
